The text below walks through data of PubChem BioAssay (NCI).

Some test systems named below: SK-MEL-2 melanoma; EKVX NSCLC; SN12C renal; UO-31 renal; TK-10 renal; ACHN renal; CAKI-1 renal; A498 renal; CCRF-CEM leukemia; MOLT-4 leukemia; RPMI-8226 leukemia; OVCAR-8 ovarian; OVCAR-5 ovarian; OVCAR-4 ovarian; SK-OV-3 ovarian; IGROV1 ovarian; OVCAR-3 ovarian; HS 578T breast; NCI/ADR-RES ovarian.
What all share (experiment): NCI-60 one-dose screen, 48 h (100 = growth as untreated, 0 = no growth, -100 = all killed)
Holding throughout (details): 10 µM unless noted

About 83,000 compounds went through this panel and 20% of them were active in at least one assay; those are over-represented in the sample as a whole.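 How to read the values: 0–100, growth inhibition (40 = 60% inhibited); 0, no net growth; -100 to 0, cell death (-40 = 40% of starting cells died; -100 = all dead).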 A number with no mark means an inactive call. The source made the active and inactive calls. The calls were made as follows: active = growth percent below 10; inactive = the rest.

Take `O=C(/C=C/c1sc(Cl)nc1Cl)c1ccc(Br)cc1`: the growth in the assay on SK-MEL-2 melanoma was 96.4%; in the assay with EKVX NSCLC it was 96.5%; in the assay on SN12C renal it was 41.7%; with UO-31 renal, 80.2%; in the assay on TK-10 renal, 92.3%; with ACHN renal it was 75.6%. The growth in the assay on CAKI-1 renal was 87.1%; in the assay on A498 renal it was 92.2%; in the assay on CCRF-CEM leukemia it was 29.9%; with MOLT-4 leukemia, 29.9%; with RPMI-8226 leukemia, 30.9%; in the assay with OVCAR-8 ovarian, 90%. Besides, the growth was 95.3% in the assay with OVCAR-5 ovarian; 108% in the assay with OVCAR-4 ovarian; 105% with SK-OV-3 ovarian; 68.5% in the assay on IGROV1 ovarian; 40% in the assay on OVCAR-3 ovarian; 93.5% in the assay with HS 578T breast. In the assay on NCI/ADR-RES ovarian, the growth was 104%.
On to `Cc1nc(/N=C(\N)NC(=O)Nc2cccc(Cl)c2)sc1C`, for which the growth is 72% with SK-MEL-2 melanoma; 68.3% in the assay with EKVX NSCLC; 86.4% in the assay with SN12C renal; 84% in the assay on UO-31 renal; 111% with TK-10 renal; 78.4% in the assay with ACHN renal. In addition, the growth in the assay on CAKI-1 renal was 48.6%; in the assay with A498 renal it was 42.4%; with CCRF-CEM leukemia, 68.4%; with MOLT-4 leukemia it was 58.4%; in the assay on RPMI-8226 leukemia it was 77%; in the assay with OVCAR-8 ovarian, 94.5%. The growth with OVCAR-5 ovarian was 96.3%; in the assay on OVCAR-4 ovarian, 99.3%; in the assay with SK-OV-3 ovarian it was 87.7%; in the assay on IGROV1 ovarian, 63.1%; with OVCAR-3 ovarian, 81.5%; with HS 578T breast it was 68.8%. Besides, the growth in the assay on NCI/ADR-RES ovarian was 42.3%.
As for `C[C@H](C(=O)Nc1ccc(S(N)(=O)=O)cc1)S(=O)(=O)c1ccccc1`, the growth was 102% in the assay on SK-MEL-2 melanoma; 98.3% with EKVX NSCLC; 101% in the assay on SN12C renal; 85.8% with UO-31 renal; 95.4% in the assay with TK-10 renal; 98.9% in the assay on ACHN renal. Further, the growth is 95.2% in the assay with CAKI-1 renal; 106% in the assay on A498 renal; 105% in the assay on CCRF-CEM leukemia; 105% in the assay with MOLT-4 leukemia; 110% in the assay with RPMI-8226 leukemia; 99.1% in the assay with OVCAR-8 ovarian. Moreover, the growth in the assay with OVCAR-5 ovarian is 111%; in the assay on OVCAR-4 ovarian, 105%; in the assay on SK-OV-3 ovarian, 106%; with IGROV1 ovarian it was 98.9%; in the assay on OVCAR-3 ovarian it was 117%; with HS 578T breast it was 101%. Moreover, the growth with NCI/ADR-RES ovarian was 99.3%.
Turning to `COc1ccc2cc(C(C)C(=O)Nc3ccc(-c4n[nH]c(=S)n4C4CCCCC4)cc3)ccc2c1` (configuration not stated), the growth in the assay with SK-MEL-2 melanoma was 77%; in the assay with EKVX NSCLC, 70.5%; in the assay with SN12C renal, 73.4%; in the assay with UO-31 renal, -79.3% (active); in the assay on TK-10 renal, 95.9%; in the assay on ACHN renal, 73.4%. Moreover, the growth is 44.7% in the assay with CAKI-1 renal; 77.3% in the assay with A498 renal; 64.4% in the assay with CCRF-CEM leukemia; 55.9% with MOLT-4 leukemia; 54.3% with RPMI-8226 leukemia; 75.6% with OVCAR-8 ovarian. For the same compound, the growth in the assay on OVCAR-5 ovarian was 101%; in the assay on OVCAR-4 ovarian it was 88.1%; in the assay with SK-OV-3 ovarian, 105%; in the assay with IGROV1 ovarian, 88.9%; in the assay on OVCAR-3 ovarian, 86.4%; in the assay with HS 578T breast, 75.1%. Besides, the growth with NCI/ADR-RES ovarian is 50.7%.
Take `CCOC(=O)c1nc(Nc2ccc(C(C)=O)cc2)sc1C`: the growth with SK-MEL-2 melanoma was 106%; in the assay on EKVX NSCLC it was 97.8%; in the assay with SN12C renal, 104%; in the assay with UO-31 renal, 91.8%; with TK-10 renal it was 97.9%; in the assay on ACHN renal, 101%. Further, the growth in the assay on CAKI-1 renal is 94.7%; in the assay on A498 renal it was 75.1%; with CCRF-CEM leukemia, 99.9%; with MOLT-4 leukemia it was 97.8%; in the assay with RPMI-8226 leukemia, 103%; with OVCAR-8 ovarian, 103%. The growth with OVCAR-5 ovarian is 99.5%; in the assay on OVCAR-4 ovarian, 96.4%; in the assay with SK-OV-3 ovarian, 107%; in the assay with IGROV1 ovarian it was 103%; in the assay with OVCAR-3 ovarian it was 105%; in the assay on HS 578T breast, 105%. In addition, the growth in the assay on NCI/ADR-RES ovarian is 101%.
Consider `O=[N+]([O-])c1ccc(Cl)c(-c2cc(CCCCO)on2)c1`, for which the growth in the assay on SK-MEL-2 melanoma is 118%; in the assay on EKVX NSCLC, 103%; in the assay with SN12C renal it was 94.5%; with UO-31 renal it was 86%; in the assay on TK-10 renal, 119%; in the assay on ACHN renal, 101%. Besides, the growth with CAKI-1 renal was 87.2%; with A498 renal, 87.1%; in the assay on CCRF-CEM leukemia, 108%; with MOLT-4 leukemia it was 109%; with RPMI-8226 leukemia, 105%; in the assay with OVCAR-8 ovarian, 105%. For the same compound, the growth in the assay with OVCAR-5 ovarian was 101%; with OVCAR-4 ovarian, 97.4%; in the assay with SK-OV-3 ovarian, 113%; in the assay with IGROV1 ovarian, 105%; in the assay with OVCAR-3 ovarian it was 111%; in the assay on HS 578T breast, 99.7%. For the same compound, the growth with NCI/ADR-RES ovarian is 101%.
Turning to `COc1cc(CNS(=O)(=O)c2ccc(C)cc2)ccc1OCc1cn(-c2ccccc2)nn1`, the growth was 102% with SK-MEL-2 melanoma; 87.6% in the assay on EKVX NSCLC; 93.3% in the assay on SN12C renal; 79.5% in the assay on UO-31 renal; 104% in the assay with TK-10 renal; 95.1% in the assay on ACHN renal. Also, the growth with CAKI-1 renal was 88.5%; in the assay on A498 renal, 59%; in the assay on CCRF-CEM leukemia, 88.9%; in the assay with MOLT-4 leukemia, 88.4%; in the assay on RPMI-8226 leukemia it was 67.9%; in the assay with OVCAR-8 ovarian it was 93.2%. For the same compound, the growth is 97.9% with OVCAR-5 ovarian; 56.8% with OVCAR-4 ovarian; 97.6% with SK-OV-3 ovarian; 83.7% in the assay on IGROV1 ovarian; 85% with OVCAR-3 ovarian; 86.1% in the assay on HS 578T breast. Also, the growth with NCI/ADR-RES ovarian is 81.3%.
For the compound `CCC12CCC[N+]3([O-])CCC4(C(=Nc5ccccc54)C(O)(C(=O)OC)C1)C23` (configuration not stated), the growth in the assay on SK-MEL-2 melanoma is 121%; in the assay on EKVX NSCLC, 101%; in the assay on SN12C renal it was 99.9%; in the assay with UO-31 renal it was 87.6%; with TK-10 renal, 113%; in the assay with ACHN renal, 102%. Further, the growth is 103% in the assay with CAKI-1 renal; 108% in the assay on A498 renal; 99.9% in the assay on CCRF-CEM leukemia; 98.2% with MOLT-4 leukemia; 99.9% in the assay with RPMI-8226 leukemia; 102% with OVCAR-8 ovarian. Further, the growth in the assay on OVCAR-5 ovarian was 93.6%; in the assay with OVCAR-4 ovarian, 106%; with SK-OV-3 ovarian, 103%; in the assay with IGROV1 ovarian, 138%; in the assay with OVCAR-3 ovarian it was 106%; in the assay on HS 578T breast, 92.7%. For the same compound, the growth in the assay on NCI/ADR-RES ovarian is 103%.
